# Rows were chosen to be rich in hits. Some 4.1% of all compounds tested hit in one or more screens of this group.
# Gli-Sufu antag: blocks Gli-Sufu signaling in a luciferase reporter. Sufu-KO-LIGHT fibroblasts, Gli luciferase reporter luminescence. inhibition, % at 5 µM. 340,000 tested, 0.74% active. AID 588413;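 active = inhibition above about 55%, limit read from the data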;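 also: 0% = DMSO-treated cells and 100% = wells with medium but no cells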
# KLF5 inhibitor: kruppel-like factor 5 inhibition; inhibition, % at 5 µM; DLD-1 KLF5 promoter-luciferase reporter, luminescence; 290,000 tested, 0.23% active;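 active = inhibition above a per-plate limit of that plate's mean compound inhibition plus 3 SD, cut at about 60% in these data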;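 also: 0% = DMSO wells and 100% = LY294002 at 200 µM; higher means less KLF5 promoter-driven luciferase light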
# Mdm2 MdmX PPI: human Mdm2/MdmX binding inhibition. O15151+Q00987. SaOS-2 split-luciferase Mdm2/MdmX complementation, luminescence. inhibition, % at 8 µM. 330,000 tested, 3% active;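 active = inhibition of at least 50% at 8 µM in the primary screen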
# aSyn 5UTR inh: 5' untranslated region of α-synuclein, MLPCN primary screen; alpha-synuclein 5'UTR reporter, inhibitor activity; inhibition, % (tested at 7.5 µM); 300,000 tested, 0.82% active; AID 1813; in the data active = inhibition above about 60%;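 also: H4 neuroglioblastoma cells stably carrying SNCA 5'UTR luciferase fusion; 0% = DMSO wells and 100% = positive control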
# Jurkat NFkB inh: lowers PMA/ionomycin-induced NF-kB signal in Jurkat cells. PMA/ionomycin-induced NF-kB luciferase reporter, luminescence. inhibition, % at 4 µM. 330,000 tested, 0.53% active. AID 435003; in the data active = inhibition above about 50%
# 697 NFkB inh: inhibitors of the PMA/ionomycin-induced NF-kB reporter in 697 B cells. 330,000 tested, 0.33% active. 697 B-cell NF-kB luciferase reporter, 16 h. inhibition, % at 4 µM; in the data active = inhibition above about 35%
# KLF5 confirm: KLF5 inhibition, confirmation assay. DLD-1 KLF5 promoter firefly luciferase reporter, luminescence. shares compounds with KLF5 inhibitor. AID 1834. 610 tested, 79% active. inhibition, % at 4 µM;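 active = inhibition above a set limit taken from the earlier primary screen, cut at about 63% in these data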;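 also: 0% = DMSO wells and 100% = LY294002 at 200 µM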
# IEC-6 tox trip: kills rat IEC-6 cells in KLF5 counter-screen | shares compounds with KLF5 inhibitor | IEC-6 rat intestinal cells, viability luminescence | inhibition, % at 4 µM | 610 tested, 56% active | AID 1905; in the data active = inhibition above about 23%;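 also: cells exposed to compounds for 48 hours before viability read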
# Jurkat NFkB conf: inhibitors of the PMA/ionomycin-induced NF-kB reporter in Jurkat cells, retest | shares compounds with Jurkat NFkB inh | AID 435020 | 2,700 tested, 27% active | Jurkat NF-kB luciferase, 16 h | inhibition, % at 4 µM;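 active = inhibition reaching about 45% at 4 µM in either replicate, limit read from the data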;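 also: plate controls were PMA/ionomycin stimulated DMSO wells for no effect and unstimulated DMSO wells for full effect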
# 697 NFkB conf: lowers PMA/ionomycin-induced NF-kB signal in 697 B cells; shares compounds with 697 NFkB inh; 697 B-cell NF-kB luciferase, 16 h; inhibition, % at 4 µM; 2,000 tested, 35% active; AID 449746; in the data active = inhibition mostly above about 28%, no sharp cut-off; inactive = mostly below about 22%
# Mdm2 MdmX conf: human Mdm2/MdmX binding inhibition, confirmed; shares compounds with Mdm2 MdmX PPI; luminescent assay; inhibition, % at 8 µM; 10,000 tested, 55% active; AID 489028; in the data active = inhibition above about 40%
# FLuc counter: full-length luciferase inhibition in Mdm2/MdmX counter-screen; shares compounds with Mdm2 MdmX PPI; SaOS-2 full-length luciferase counterscreen, luminescence; inhibition, % at 8 µM; 6,200 tested, 77% active; AID 504607;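 active = mean inhibition at 8 µM reaching about 37%, which flags the compound as non-specific, limit read from the data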;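 also: p53-null SaOS-2 cells with luciferase driven by a doxycycline-inducible promoter; compound on cells about two nights before reading with doxycycline added after day one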
# Gli-Sufu confirm: Gli-SUFU antagonism confirmation, single concentration | AID 602428 | 2,500 tested, 40% active | inhibition, % at 5 µM | Sufu-KO-LIGHT cells, Gli luciferase reporter, luminescence | shares compounds with Gli-Sufu antag;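 active = mean inhibition at 5 µM reaching about 45%, limit read from the data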;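 also: plate controls were DMSO-treated cells for no effect and wells lacking cells for full effect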
# SufuKO cytotox: counter-screen for Gli-SUFU antagonists: cytotoxicity. Sufu-KO-LIGHT cells cytotoxicity, ATP luminescence. AID 651994. cytotoxicity, % at 5 µM. 2,500 tested, 32% active. shares compounds with Gli-Sufu antag;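 active = mean cytotoxicity at 5 µM above about 25%, limit read from the data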;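 also: cells exposed to compound overnight for roughly 16 to 18 hours; plate controls were DMSO wells with cells for no effect and medium without cells for full effect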
# Wnt3a counter: Wnt3a reporter inhibition counter-screen | shares compounds with Gli-Sufu antag | inhibition, % at 6.25 µM | 2,500 tested, 20% active | Wnt-LIGHT cells, Wnt3a-driven luciferase reporter, luminescence | AID 651995;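 active = mean inhibition above about 25%, limit read from the data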
# Numbers without * were called inactive; i = inactive; x = no result given.
SMILES,Gli-Sufu antag,KLF5 inhibitor,Mdm2 MdmX PPI,aSyn 5UTR inh,Jurkat NFkB inh,697 NFkB inh,Jurkat NFkB conf,Mdm2 MdmX conf,FLuc counter,others
CC(C)c1oc(=O)cc2c1[C@@H](O)[C@H]1OC(=O)[C@@]3(C)C[C@@H](O)[C@@H](O)[C@@]2(C)C13 (stereo not given in full),46,18,81*,7,90*,-265,90*,58*,30,697 NFkB conf=-99
CCOC(=O)C1(CCc2ccccc2)CCN(Cc2csc(C(C)=O)c2)CC1,53,-23,23,12,27,-45,x,x,x,Gli-Sufu confirm=22;SufuKO cytotox=2;Wnt3a counter=-46
Cc1ccc(C[n+]2c(-c3ccc(C)cc3)cc(-c3ccc(C)cc3)cc2-c2ccc(C)cc2)cc1,90*,x,100*,95*,99*,1,67*,98*,8,
Nc1c2c(nc3sc4c(c13)CCCC4)CCCCC2,6,-169,-189,-170,-174,-224,-94,x,x,
CC1(C)N2CC3([N+](=O)[O-])CN1CC([N+](=O)[O-])(C2)C3,4,-39,-34,22,-8,8,x,x,x,
Cc1nc2c(=O)n(C)c(=O)nc-2n(C)n1,76*,105*,74*,115*,56*,-30,100*,58*,19,KLF5 confirm=115*;IEC-6 tox trip=96*
COC(=O)C1=C(c2ccccc2OCc2ccccc2)C[C@@H]2CC[C@H]1N2C(=O)NCc1ccc(F)cc1,10,x,18,x,2,2,x,x,x,
CCn1c(O)c(C(c2ccccn2)c2c(O)n(CC)c(=S)[nH]c2=O)c(=O)[nH]c1=S,-19,-25,8,-5,-1,-3,x,x,x,
CCOP(=S)(NN(Cc1ccccc1)C(=O)c1ccccc1)OCC,4,-45,-11,17,4,25,x,x,x,
CCN1CCN(c2nc3c(c(=O)[nH]2)CCCC3)CC1,5,15,-9,22,-12,-15,x,x,x,
Cc1csc(=N)n1Cc1ccccc1,0,-36,-31,-25,-13,-21,x,x,x,
CN1/C(=C\C=C\C2=[N+](C)c3ccc4ccccc4c3C2(C)C)C(C)(C)c2ccccc21,x,71*,100*,x,99*,24,84*,100*,0,KLF5 confirm=116*;IEC-6 tox trip=77*
COc1ccc(/C=N\N=C(N)N)cc1,13,2,-21,-5,51*,4,16,x,x,
COc1ccc(CC(=O)N(CCN(C)C)CC2CCCN(Cc3ccccc3F)C2)cc1 (stereo not given),50,-7,21,-15,-10,2,x,x,x,Gli-Sufu confirm=29;SufuKO cytotox=11;Wnt3a counter=-2
O=S(=O)(NC1CCCCC1)OCC(Cl)(Cl)Cl,2,-7,10,13,3,-21,x,x,x,
C[C@@H]1O[C@@H](O[C@H]2C[C@@H](O)[C@]3(CO)[C@@H]4C(CC[C@]3(O)C2)[C@@]2(O)CC[C@H](C3COC(=O)C3)[C@@]2(C)C[C@H]4O)[C@H](O)[C@H](O)[C@H]1O (stereo not given in full),-3,x,68*,x,95*,i,67*,70*,24,697 NFkB conf=i
CC1CCC/C=C/C2CC(O)CC2C(O)/C=C/C(=O)O1 (stereo not given),88*,94*,96*,133*,97*,69*,-22,100*,52*,KLF5 confirm=110*;IEC-6 tox trip=102*;697 NFkB conf=80*
C=C(C=O)C[C@@H]1C[C@H](O)C2OC3C[C@]4(C)OC5/C=C\CC6OC7C(CC=CCC6OC5CCCC4OC3CC2O1)OC1CC2OC3CC(=O)OC3C[C@@H](C)C[C@@]2(C)OC1C[C@@H]7C (stereo not given in full),61*,x,100*,113*,101*,-143,99*,95*,0,
CCOC(=O)c1c(-n2c(C)cc(/C=C3\C(=O)NC(=O)N(C)C3=O)c2C)sc2c1CCCC2,14,-13,11,5,-3,-7,x,x,x,
CC1(C)C[C@H]2C=C(C=O)[C@]3(C=O)C[C@]3(C)[C@H]2C1,22,16,100*,117*,94*,-153,52*,100*,-1,
CC(C)c1oc(=O)cc2c1[C@@H](O)[C@H]1OC(=O)[C@@]3(C)CC[C@@H](O)[C@@]2(C)C13 (stereo not given in full),20,39,63*,10,72*,-19,60*,61*,65*,
CC(=O)OC(C)(C)/C=C/C(=O)[C@](C)(O)C1[C@H](O)C[C@@]2(C)C3CC=C4C(C[C@H](O)C(=O)C4(C)C)[C@]3(C)C(=O)C[C@]12C (stereo not given in full),85*,x,100*,x,92*,56*,62*,100*,1,697 NFkB conf=71*
COc1ccccc1OCCCn1cc(C(=O)c2ccco2)c2ccccc21,7,-62,16,-60,-12,-56,x,x,x,
COc1cc2c(c(OC)c1OC)-c1ccc(O)c(=O)cc1C(NC(C)=O)CC2 (stereo not given),61*,73*,69*,90*,55*,-212,1,66*,110*,KLF5 confirm=89*;IEC-6 tox trip=91*;Gli-Sufu confirm=66*;SufuKO cytotox=61*;Wnt3a counter=29*
C[C@H]1CCC/C=C/C2C[C@H](O)CC2[C@H](O)/C=C/C(=O)O1 (stereo not given in full),87*,101*,100*,100*,98*,71*,-25,99*,51*,KLF5 confirm=110*;IEC-6 tox trip=102*;697 NFkB conf=81*
O=C1C(=O)c2ccccc2-c2ccccc21,22,106*,99*,119*,34,15,x,100*,0,KLF5 confirm=114*;IEC-6 tox trip=101*
Cc1ccc(CNCCc2ccccc2F)cc1,8,-29,3,7,4,-21,x,x,x,

# Assay outcomes (PubChem BioAssay)
